# Results as given in PubChem BioAssay AID1850 (Southern Research Specialized Biocontainment Screening …, 2009).
# Where “and” joins values, the source holds several entries; their conditions need not be identical. Equal values may be shown once. Among all 310,000 compounds or so, about 1,000 (0.32%) were called active. A selection follows. Entries with a potency or affinity are not part of this list. Unmarked numbers belong to inactive results. How the calls were made is not given here.
# Assay: Inhibition of PhoP regulon, Salmonella typhi GFP reporter cells, confirmation, 4 h (AID 1850);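 further: 0% = induced wells with vehicle and 100% = uninduced wells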
# Settings: Salmonella Typhi PhoP-promoter GFP reporter, fluorescence, at 50 µM, stronger effect = higher value
row,SMILES,inhibition
1,CCOC(=O)CC1(NC(=O)C2CCC(=O)N(Cc3ccccc3F)C2)CCCCC1 (stereo unspecified),-14.3%
2,CN(C)CCCN(C(=O)c1ccco1)c1nc2c(F)cc(F)cc2s1,1.38%
3,CCn1cc(C(=O)O)c(=O)c2cc(F)c(N3CCN(C(=S)NC(=O)c4ccccc4Cl)CC3)cc21,11.6%
4,CCn1cc(C(=O)O)c(=O)c2cc(F)c(N3CCN(C(=S)NC(=O)c4ccccc4Br)CC3)cc21,-18.1%
5,Cc1cc(S(=O)(=O)Nc2ccc(C(=O)N3CCN(c4ccccc4O)CC3)cc2)ccc1F,-8.67%
6,COc1ccc(Cn2cc(F)c(=O)n(C)c2=O)cc1[N+](=O)[O-],4.35%
7,Cc1ccc(S(=O)(=O)N2CCCC(C(=O)NCC3COCCO3)C2)cc1 (stereo unspecified),-3.93%
8,O=C(N/N=C/c1cccc([N+](=O)[O-])c1)C1COc2ccccc2O1 (stereo unspecified),-0.57%
9,O=C(N/N=C\c1ccc(-c2ccccc2[N+](=O)[O-])o1)C1COc2ccccc2O1 (stereo unspecified),6.46%
10,COc1cc([N+](=O)[O-])cc(/C=N\NC(=O)C2COc3ccccc3O2)c1O (stereo unspecified),16.3%
11,O=C(N/N=C\c1ccc(O)c([N+](=O)[O-])c1)C1COc2ccccc2O1 (stereo unspecified),1.19%
12,CCOC(=O)C1(Cc2ccccc2C(F)(F)F)CCN(Cc2ccon2)CC1,-14.2%
13,O=C(Cn1cnc(S(=O)(=O)N2CCCC2)c1)Nc1cccc(Br)c1,-2.76%
14,O=C(Nn1cnnc1)c1ccccc1-c1ccccc1,9.02%
15,COc1cccc(-c2ccc3nnc(SCC(=O)N4CCCC4)n3n2)c1,1.13%
16,CCN1C(=O)NC(c2ccc(Cl)cc2)C2=C1CCCC2=O (stereo unspecified),-16.4%
17,OCCN1CCN(CC(O)COC(c2ccc(F)cc2)c2ccc(F)cc2)CC1 (stereo unspecified),-5.69%
18,O=C(CN1CCCC1)N1CCCC(c2ccc(F)cc2)c2ccc(F)cc21 (stereo unspecified),-12.7%
19,N/C(CC(=O)Nc1ccc(F)c(Cl)c1)=N\OC(=O)c1cccs1,-6.75%
20,CC(=O)Cc1nsc(Nc2ccc(C)cc2)n1,0.05%
21,COC(=O)c1cc(-c2cccc([N+](=O)[O-])c2)c2c(=O)n(C)c(=O)n(C)c2n1,0.74%
22,CC1CCC(C(C)C)C(OC(=O)COC(=O)c2ccc(N)cc2)C1 (stereo unspecified),-3.86%
23,CC1CCC(C(C)C)C(OC(=O)Cn2c(-c3ccc(F)cc3)[n+](C)c3ccccc32)C1 (stereo unspecified),9.13%

row,SMILES,inhibition
1,CC1CCC(C(C)C)C(OC(=O)Cn2c(-c3ccc(Br)cc3)[n+](C)c3ccccc32)C1 (stereo unspecified),-12.1%
2,CC1CCC(C(C)C)C(OC(=O)CSc2nccc(=O)[nH]2)C1 (stereo unspecified),-9.72%
3,CC1CCC(C(C)C)C(OC(=O)Cn2c(-c3ccccc3)[n+](C)c3ccccc32)C1 (stereo unspecified),7.04% and -8.34%
4,CC1CCC(C(C)C)C(OC(=O)COC(=O)c2ccccc2N)C1 (stereo unspecified),-3.26%
5,CCOC(=O)c1cnc2ccc(OC)cc2c1NCCN1CCOCC1,-3.63%
6,COc1ccc(OC)c(NC(=O)c2nnn(CC(=O)Nc3ccc4c(c3)OCO4)c2N)c1,-17.1%
7,CN(C(=O)C1CCN(S(=O)(=O)c2cccs2)CC1)C1CCCCC1,-11.4%
8,CCC(C)(C)c1ccc(OCCCC[n+]2ccc(C)cc2)c(C(C)(C)CC)c1,6.7%
9,CCC(C)(C)c1ccc(OCCCC[n+]2cccc(C)c2C)c(C(C)(C)CC)c1,9.55%
10,Cc1cc(=O)oc2cc(OCCCC[n+]3ccccc3)ccc12,-6.05%
11,CCCCOc1ccc(CCN)cc1Cl,-8.19%
12,CCCCCc1ccc(OCCCC[n+]2ccc(C)cc2)c(CCCCC)c1,-3.58%
13,CC(=O)Nc1ccc(OCCC[n+]2cccc(C(=O)[O-])c2)cc1,5.76%
14,Cc1ccc[n+](Cc2ccc([N+](=O)[O-])cc2)c1,-2.48%
15,CC(=O)Nc1ccc(OCCC[n+]2ccccc2)cc1,-5.56%
16,COc1ccc(N(C(C)C(=O)N/N=C/c2ccc(OCC(C)C)cc2)S(C)(=O)=O)cc1 (stereo unspecified),-7.5%
17,O=c1[nH]c(=O)n(C2CCCCCC2)c(O)c1C=NCc1cccnc1,0.08%
18,Cn1nc(CC(=O)Nc2ncc(Br)s2)c2ccccc2c1=O,-7.27%
19,COc1ccc(S(=O)(=O)N2CCCC(C(=O)NC3CC3)C2)cc1Cl (stereo unspecified),4.9%
20,CC1CCCN(C2=NC(=O)/C(=C/c3cn(-c4ccccc4)nc3-c3cccc(S(=O)(=O)N(C)C)c3)S2)C1 (stereo unspecified),-7.62%
21,Cc1cc(Br)c(NC(=O)COC(=O)CSc2nnc(-c3ccc(Cl)cc3)o2)c(Br)c1,6%
22,Cc1ccc(S(=O)(=O)NCCC(=O)Nc2ccc(Cl)c(Cl)c2)cc1,-0.17%
23,COCc1cc(=O)n2[nH]c(N)nc2n1,6.29%

row,SMILES,inhibition
1,CCOC(=O)[C@@H]1[C@H]2COc3cc(OC)ccc3[C@@H]2N2C(=O)N(c3ccc(C)cc3)C(=O)[C@]12C,-2.59%
2,CC[n+]1c(/C=C/N(C)c2ccccc2)sc2ccc(Cl)cc21,-2.8%
3,CCn1c(/C=C/N(C)c2ccccc2)[n+](CC)c2ccc(Cl)cc21,20.2%
4,Cc1ccc(SCC(=O)NCCSC(C)(C)C)cc1,-5.44%
5,CC(=O)Nc1ccc(S(=O)(=O)NCCCc2ccccc2)cc1,-4.81%
6,Cc1ccc2nc(N(CCCN(C)C)C(=O)c3ccc(Br)s3)sc2c1,4.27%
7,Cc1ccc2sc(N(CCCN(C)C)C(=O)c3nc4ccccc4s3)nc2c1C,11.1%
8,CC(NCc1ccc(Cl)cc1Cl)C(O)c1ccccc1 (stereo unspecified),-10%
9,CSc1ccc(CNC(C)C(O)c2ccccc2)cc1 (stereo unspecified),20.7%
10,CC(NCc1ccc(Cl)cc1)C(O)c1ccccc1 (stereo unspecified),32.7%
11,CC(NCc1ccccc1Cl)C(O)c1ccccc1 (stereo unspecified),3.04%
12,CCOc1ccc(-c2nc(CSCC(=O)NC3CC3)c(C)o2)cc1,5.51%
13,O=C(Nc1cc(Cl)ccc1-n1cncn1)c1ccc(F)c(S(=O)(=O)N2CCOCC2)c1,6.99%
14,CC(C)c1ccc(NC(=S)N2CCN(Cc3ccccc3)CC2)cc1,14.4%
15,COc1ccc(CC(=O)N2CCC(Nc3nc4ccccc4n3Cc3ccc(F)cc3)CC2)cc1,8.15%
16,COc1ccc(CNc2nc3ccccc3n2CCN2CCOCC2)cc1,14.4%
17,CC(C)=C(NC(=O)c1ccccc1Br)C(=O)NCCc1nc2ccccc2[nH]1,3.02%
18,Cc1ccccc1Nc1nc(Nc2ccccc2C)nc(SC2=NCCS2)n1,5.86%
19,CCCCNC(=S)NCC(c1ccccc1)c1c[nH]c2ccccc12 (stereo unspecified),0.6%
20,OC(CNCC(c1ccc(Cl)cc1Cl)c1c[nH]c2ccccc12)c1ccccc1 (stereo unspecified),-5.36%
21,O=C(O)CCN1C(=O)c2ccc(NC(=O)C(c3ccccc3)c3ccccc3)cc2C1=O,3.59%
22,Cn1c(=O)c2c(ncn2CC(=O)Nc2nc(-c3ccccc3Cl)cs2)n(C)c1=O,21.1%
23,CCc1ccc2nc3nc(C)cc(C)c3c(N)c2c1,-15%

row,SMILES,inhibition
1,Cc1cc(C)c2c(N)c3cccc(C)c3nc2n1,-7.17%
2,CC(=O)c1ccc(NC(=O)CSc2nc(N)c3cc4c(nc3n2)CCCC4)cc1,-7.23%
3,Cc1cc(C)c(OCC(=O)OCC(=O)NCCC2=CCCCC2)c(C)c1,1.39%
4,CC12CN3CCN(C1)CC(C)(C3)C2=NN,6.55%
5,NC(=S)N/N=C/c1c(O)ccc2ccccc12,-1.9%
6,O=c1c2ccccc2nc(N/N=C/c2ccc(O)cc2)n1O,10.2%
7,O=C(N/N=C\c1c(O)ccc2ccccc12)c1ccc(O)cc1,-4.79%
8,Cc1ccccc1/C=N/Nc1nc2ccccc2c(=O)n1O,-20.3%
9,Cc1ccc(C(=O)N/N=C/c2c(O)ccc3ccccc23)cn1,-2.29%
10,Oc1ccc2ccccc2c1/C=N/Nc1ccccc1,-3.44%
11,CC(C)(C)C(=O)Nc1ccnn1C1CCN(C(=O)c2ccc(Cl)cc2F)CC1,-1.83%
12,Cc1cc(OCc2nc(-c3cccnc3)no2)c(C)cc1Br,-4.41%
13,O=C1[C@@H]2Cc3c([nH]c4ccccc34)C(c3cccc(Br)c3)N2C(=O)CN1C1CCN(Cc2ccccc2)CC1 (stereo partly specified),0.55%
14,CCOc1cc(C(=O)Nc2ccccc2N2CCOCC2)ccc1OCC(=O)N1CCCCC1,-2.04%
15,CC1Oc2cc3c(-c4c(O)cc(O)c5c(O)c6c(cc45)OC(C)C(C)C6=O)c(O)cc(O)c3c(O)c2C(=O)C1C (stereo unspecified),15.3%
16,C[C@@H]1Cc2c(O)c(O)cc(O)c2C(=O)O1,6.45%
17,Cc1cnc(C(=O)NC2CC(C)(C)Cc3c2cnn3-c2cccc(F)c2)cn1 (stereo unspecified),-5.99%
18,NC(=O)c1ccc(SCC(=O)OCC(=O)NCc2ccco2)c([N+](=O)[O-])c1,-1.63%
19,Nc1nc(N)nc(-c2cccc(Cl)c2Cl)n1,-6.05%
20,Nc1nnc(-c2ccccc2)c(-c2ccccc2)n1,-9.89%
21,CC(=O)N1CCN(S(=O)(=O)c2cccc(C(=O)Nc3ccccc3N3CCCC3)c2)CC1,-2.62%
22,O=C(O)[C@H](Cc1ccccc1)NC(=O)N1CCOCC1,-2.76%
